Data from the supplement of paper PMC7366291.
Structures can show the parent of a compound that is named as a salt. ± gives the standard deviation or the standard deviation of the averaged measurements.

Experiments:
Settings in all cases: 25 µM; exposure: 24-48 hpf
[1] = tested on: Danio rerio Tg(wt1b:EGFP) embryo, pronephros; assay: glomerular separation, fold change vs DMSO control; higher = glomeruli further apart (abnormal)
Outline: (§1)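 Dechorionated Tg(wt1b:EGFP) zebrafish embryos were treated with 25 μM compound in 0.5% DMSO, in HEPES-buffered E3 with 0.003% PTU, from 24 to 48 hpf at 28.5°C. On maximum projections of dorsal pronephros images, 16 hand-placed reference points in Fiji gave distances and angles, and values more than 2 SD from the feature mean were left out. Results are fold changes over the mean of same-day DMSO-treated embryos.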

[2] = tested on: Danio rerio Tg(wt1b:EGFP) embryo, pronephros; assay: glomerular width (mean of left and right), fold change vs DMSO control; higher = wider glomerulus
Outline: as §1

[3] = tested on: Danio rerio Tg(wt1b:EGFP) embryo, pronephros; assay: fraction of imaged embryos annotated as normal kidney; higher = less nephrotoxic; extreme values may be limits of the assay
Outline: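 The read-out is the proportion of embryos in each treatment manually annotated as normal-kidney. Exposure ran from 24 to 48 hpf at 28.5°C in 12-well plates, using dechorionated Tg(wt1b:EGFP) zebrafish embryos in 5 mM HEPES-buffered E3 with 0.003% PTU, 0.5% DMSO and 25 μM compound. For imaging, larvae were anaesthetised with tricaine, positioned dorsally in agarose-filled 96-well plates and captured by widefield fluorescence (470 nm, 10 z-slices), with scoring done on maximum projections.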

[4] = tested on: Danio rerio Tg(wt1b:EGFP) embryo, pronephros; assay: pronephric angle neck segment to proximal convoluted tubule (mean of left and right), fold change vs DMSO control; higher = larger pronephric angle
Outline: as §1

Structure (SMILES) | glomerular separation [1] | glomerular width [2] | fraction of imaged embryos annotated as normal kidney [3] | pronephric angle neck segment [4]
Nc1ccc(C(=O)O)c(O)c1 [4-aminosalicylic acid] | 0.608 ± 0.17 | 0.9604 ± 0.008 | 0.833 | 0.995 ± 0.018
CCCC(C(=O)OCCN(CC)CC)(c1ccccc1)c1ccccc1 [Proadifen hydrochloride] | 0.771 ± 0.16 | 1.09 ± 0.071 | 0.889 | 1.03 ± 0.037
Cn1cnc([N+](=O)[O-])c1Sc1ncnc2[nH]cnc12 [Azathioprine] | 1.2 ± 0.26 | 1.02 ± 0.042 | 0.833 | 0.994 ± 0.015
CC1=C(C(=O)O)N2C(=O)[C@@H](NC(=O)[C@H](N)c3ccc(O)cc3)[C@H]2SC1 [Cefadroxil] | 1.23 ± 0.49 | 1.08 ± 0.042 | 0.833 | 0.923 ± 0.049
CCN(CC)C(=O)N1CCN(C)CC1 [Diethylcarbamazine citrate] | 0.96 ± 0.28 | 0.958 ± 0.028 | 0.909 | 1.05 ± 0.02
CCc1cccc2c3c([nH]c12)C(CC)(CC(=O)O)OCC3 (stereo unspecified) [Etodolac] | 1.66 ± 0.82 | 0.954 ± 0.025 | 0.636 | 1.13 ± 0.055
Cc1cc(NC(=O)C2=C(O)c3ccccc3S(=O)(=O)N2C)no1 [Isoxicam] | 1.19 ± 0.55 | 1.04 ± 0.034 | 0.917 | 1.02 ± 0.036
C[C@H](CCC(=O)O)[C@H]1CC[C@H]2[C@@H]3CC[C@@H]4C[C@H](O)CC[C@]4(C)[C@H]3CC[C@]12C [Lithocholic acid] | 1.26 ± 0.64 | 0.839 ± 0.085 | 0.364 | 0.929 ± 0.046
O=C(NCCN1CCOCC1)c1ccc(Cl)cc1 [Moclobemide] | 0.89 ± 0.26 | 1.01 ± 0.088 | 0.833 | 0.969 ± 0.011
CC(=O)OCC(=O)[C@@]1(O)CC[C@H]2[C@@H]3CCC4=CC(=O)C=C[C@]4(C)[C@@]3(F)[C@@H](O)C[C@@]21C [Isoflupredone acetate] | 1.22 ± 0.63 | 1.21 ± 0.017 | 0.583 | 1.014 ± 0.0048
Cc1cccc(Nc2ccccc2C(=O)O)c1C [Mefenamic acid] | 5.08 ± 1.4 | 0.617 ± 0.064 | 0 | 1.63 ± 0.059
CC(=O)Oc1ccccc1C(=O)O [Acetylsalicylic acid] | 1.2 ± 0.37 | 0.951 ± 0.019 | 0.917 | 1.01 ± 0.018
CCN(CC)CCCC(C)Nc1c2ccc(Cl)cc2nc2ccc(OC)cc12 (stereo unspecified) [Quinacrine dihydrochloride hydrate] | 0.766 ± 0.2 | 1.01 ± 0.016 | 0.75 | 0.971 ± 0.021
CC(=O)OCC(=O)[C@@]1(O)CC[C@H]2[C@@H]3CCC4=CC(=O)CC[C@]4(C)[C@H]3[C@@H](O)C[C@@]21C [Cortisol acetate] | 1.43 ± 0.59 | 1.29 ± 0.049 | 0.25 | 1.01 ± 0.031
CCOC(=O)[C@H](CCc1ccccc1)N[C@@H](C)C(=O)N1CCC[C@H]1C(=O)O [Enalapril maleate] | 0.704 ± 0.19 | 1.01 ± 0.03 | 0.667 | 0.9423 ± 0.0071
CC(C)(C)NC(=O)[C@H]1CC[C@H]2[C@@H]3CC[C@H]4NC(=O)C=C[C@]4(C)[C@H]3CC[C@]12C [Finasteride] | 0.797 ± 0.34 | 0.937 ± 0.018 | 0.917 | 1.04 ± 0.023
NC(N)=Nc1nc(CSCC/C(N)=N/S(N)(=O)=O)cs1 [Famotidine] | 1.11 ± 0.48 | 0.98 ± 0.038 | 0.833 | 0.9801 ± 0.0036
Cc1nccn1CC1CCc2c(c3ccccc3n2C)C1=O (stereo unspecified) [Ondansetron Hydrochloride] | 1.05 ± 0.35 | 1.011 ± 0.01 | 0.833 | 0.96132 ± 0.00094
Nc1nc(CC(=O)Nc2ccc(CCNC[C@H](O)c3ccccc3)cc2)cs1 [Mirabegron] | 0.841 ± 0.26 | 1.04 ± 0.067 | 0.833 | 0.965 ± 0.014
CN(C)CCN(Cc1ccc(Cl)cc1)c1ccccn1 [Chloropyramine hydrochloride] | 0.981 ± 0.57 | 1.07 ± 0.064 | 0.917 | 0.964 ± 0.016
Cc1c(N)c(=O)n(-c2ccccc2)n1C [Ampyrone] | 0.975 ± 0.3 | 1.01 ± 0.031 | 0.917 | 0.97 ± 0.0034
COC(=O)Nc1nc2cc([S+]([O-])c3ccccc3)ccc2[nH]1 (stereo unspecified) [Oxfendazol] | 1.06 ± 0.33 | 1.05 ± 0.043 | 0.833 | 1.036 ± 0.006
C[n+]1ccccc1/C=N/O [Pralidoxime chloride] | 0.691 ± 0.38 | 0.9582 ± 0.0035 | 0.833 | 1.039 ± 0.01
Nc1c2c(nc3ccccc13)CCCC2 [Tacrine hydrochloride] | 1.09 ± 0.33 | 1.01 ± 0.029 | 0.833 | 1.03 ± 0.042
CC(=O)O[C@@]12CO[C@@H]1C[C@H](O)[C@@]1(C)C(=O)[C@H](O)C3=C(C)[C@@H](OC(=O)[C@H](O)[C@@H](NC(=O)OC(C)(C)C)c4ccccc4)C[C@@](O)([C@@H](OC(=O)c4ccccc4)[C@H]21)C3(C)C [Docetaxel] | 1.11 ± 0.48 | 0.978 ± 0.051 | 0.917 | 1.007 ± 0.0081
O=C1CN2Cc3c(ccc(Cl)c3Cl)N=C2N1 [Anagrelide] | 1.1 ± 0.67 | 0.932 ± 0.098 | 0.917 | 0.988 ± 0.027
CCOc1ccc2c(c1)C(C)=CC(C)(C)N2 [Ethoxyquin] | 0.864 ± 0.31 | 1.04 ± 0.039 | 0.75 | 0.975 ± 0.044

Structure (SMILES) | glomerular separation [1] | glomerular width [2] | fraction of imaged embryos annotated as normal kidney [3] | pronephric angle neck segment [4]
CN1CCC(=C2c3ccccc3CCc3sccc32)CC1 [Pizotifen malate] | 1.26 ± 0.48 | 0.84842 ± 0.00054 | 1 | 1.06 ± 0.0029
NC[C@H]1CC[C@H](C(=O)O)CC1 [Tranexamic acid] | 0.901 ± 0.18 | 0.9771 ± 0.0082 | 1 | 1.05 ± 0.022
CC1CCc2cc(F)cc3c(=O)c(C(=O)O)cn1c23 (stereo unspecified) [Flumequine] | 2.57 ± 1.2 | 1.05 ± 0.023 | 0.583 | 1.15 ± 0.046
Clc1ccc(CO/N=C(\Cn2ccnc2)c2ccc(Cl)cc2Cl)c(Cl)c1 [Oxiconazole Nitrate] | 3.51 ± 1.1 | 0.623 ± 0.014 | 0 | 1.26 ± 0.03
Nc1ccc(/N=N/c2ccccc2)c(N)n1 [Phenazopyridine hydrochloride] | 1.27 ± 0.52 | 0.979 ± 0.025 | 0.583 | 1.101 ± 0.01
O=C(C1CCCCC1)N1CC(=O)N2CCc3ccccc3C2C1 (stereo unspecified) [Praziquantel] | 1.18 ± 0.28 | 1 ± 0.052 | 0.545 | 1.02 ± 0.057
CO[C@@]1(NC(=O)C2SC(=C(C(N)=O)C(=O)O)S2)C(=O)N2C(C(=O)O)=C(CSc3nnnn3C)CS[C@@H]21 (stereo partly specified) [Cefotetan] | 1.24 ± 0.33 | 0.972 ± 0.012 | 0.909 | 0.985 ± 0.06
Cc1cc(N)c2ccccc2[n+]1CCCCCCCCCC[n+]1c(C)cc(N)c2ccccc21 [Dequalinium dichloride] | 1 ± 0.33 | 1.02 ± 0.021 | 0.75 | 0.9864 ± 0.0034
CC(=C(CCO)SSCC1CCCO1)N(C=O)Cc1cnc(C)nc1N (stereo in doubt) [Fursultiamine Hydrochloride] | 1.06 ± 0.24 | 0.996 ± 0.027 | 0.833 | 1.005 ± 0.0057
CN1CCCCC1CCN1c2ccccc2Sc2ccc([S+](C)[O-])cc21 (stereo unspecified) [Mesoridazine besylate] | 1.4 ± 1 | 0.916 ± 0.033 | 0.833 | 1.02 ± 0.033
CCCCOc1ccc(C(=O)CCN2CCCCC2)cc1 [Dyclonine hydrochloride] | 0.982 ± 0.26 | 1.02 ± 0.071 | 0.833 | 1.004 ± 0.0035
CN1CCN(CC(=O)N2c3ccccc3C(=O)Nc3cccnc32)CC1 [Pirenzepine dihydrochloride] | 1.19 ± 0.65 | 0.9891 ± 0.0015 | 0.75 | 1.03 ± 0.059
CCN(CC)CCNC(=O)COc1ccc(OC)cc1 [Mefexamide hydrochloride] | 1.52 ± 0.84 | 0.916 ± 0.021 | 0.833 | 1.07 ± 0.086
O=C(O)c1cc(/N=N/c2ccc(S(=O)(=O)Nc3ccccn3)cc2)ccc1O [Sulfasalazine] | 0.959 ± 0.28 | 1.02 ± 0.016 | 0.917 | 0.999 ± 0.034
Nc1ccc(C(=O)NCC(=O)O)cc1 [Aminohippuric acid] | 0.88 ± 0.41 | 0.993 ± 0.03 | 0.917 | 0.991 ± 0.018
CC(C)CC(=O)N[C@H](C(=O)N[C@H](C(=O)N[C@@H](CC(C)C)[C@@H](O)CC(=O)N[C@@H](C)C(=O)N[C@@H](CC(C)C)[C@@H](O)CC(=O)O)C(C)C)C(C)C [Pepstatin A] | 0.947 ± 0.11 | 1.03 ± 0.012 | 0.818 | 1.01 ± 0.041
CC(=O)[C@@]1(O)CC[C@H]2[C@@H]3C[C@H](C)C4=CC(=O)C=C[C@]4(C)[C@@]3(F)[C@@H](O)C[C@@]21C [Fluorometholone] | 1.11 ± 0.27 | 1.174 ± 0.0086 | 0.417 | 0.997 ± 0.035
CCn1cc(C(=O)O)c(=O)c2cnc(N3CCNCC3)nc21 [Pipemidic acid] | 0.919 ± 0.32 | 1.05 ± 0.013 | 0.75 | 0.9737 ± 0.0064
CO[C@H]1/C=C/O[C@@]2(C)Oc3c(C)c(O)c4c(O)c(c(/C=N/N5CCN(C)CC5)c(O)c4c3C2=O)NC(=O)/C(C)=C\C=C\[C@H](C)[C@H](O)[C@@H](C)[C@@H](O)[C@@H](C)[C@H](OC(C)=O)[C@@H]1C [Rifampicin] | 1.08 ± 0.28 | 1.02 ± 0.018 | 0.833 | 0.991 ± 0.022
COc1cc2nc(N(C)CCCNC(=O)C3CCCO3)nc(N)c2cc1OC (stereo unspecified) [Alfuzosin hydrochloride] | 1.23 ± 0.62 | 1.01 ± 0.02 | 0.818 | 0.953 ± 0.036
O=C(CCCN1CC=C(n2c(=O)[nH]c3ccccc32)CC1)c1ccc(F)cc1 [Droperidol] | 1.38 ± 0.42 | 0.84901 ± 0.00078 | 0.667 | 1.04 ± 0.046
C=CC(N)CCC(=O)O (stereo unspecified) [Vigabatrin hydrochloride] | 0.956 ± 0.33 | 1.129 ± 0.0097 | 0.917 | 1.05 ± 0.029
CC(C(O)c1ccc(O)cc1)N1CCC(Cc2ccccc2)CC1 (stereo unspecified) [Ifenprodil tartrate] | 0.712 ± 0.33 | 1.04 ± 0.024 | 1 | 0.942 ± 0.089
O=C1C(CC[S+]([O-])c2ccccc2)C(=O)N(c2ccccc2)N1c1ccccc1 (stereo unspecified) [Sulfinpyrazone] | 1.21 ± 0.35 | 1.02 ± 0.03 | 0.833 | 1 ± 0.012
CCCCC(=O)O[C@H]1CC[C@H]2[C@@H]3CCc4cc(O)ccc4[C@H]3CC[C@]12C [Estradiol Valerate] | 1.02 ± 0.37 | 0.925 ± 0.016 | 0.583 | 1.134 ± 0.0028
C[C@@H]1[C@H](O)[C@@H](C)/C=C/C=C/C=C/C=C/C=C/C=C/C=C/[C@H](O[C@@H]2O[C@H](C)[C@@H](O)[C@H](N)[C@@H]2O)C[C@@H]2O[C@](O)(C[C@@H](O)C[C@@H](O)[C@H](O)CC[C@@H](O)C[C@@H](O)CC(=O)O[C@H]1C)C[C@H](O)[C@H]2C(=O)O [Amphotericin B] | 3.69 ± 2.9 | 0.907 ± 0.13 | 0 | 1.59 ± 0.016
O=C1CN(/N=C/c2ccc([N+](=O)[O-])o2)C(=O)N1 [Nitrofurantoin] | 0.915 ± 0.35 | 1.04 ± 0.012 | 0.833 | 0.968 ± 0.015
